Results from PubChem BioAssay (EPA / NIEHS).
Records with an inconclusive call do not appear. Calls of active or inactive are those of the source. How the source made its calls, unless noted: active means hit-call score of the fitted dose curve at least 0.9, where 1 is the maximum; inactive means score below 0.9.

Tests used:
[1] = Tanguay_ZF_120hpf_MUSC: Oregon State University Tanguay Lab 120 Hour Post-fertilization zebrafish Assay for Muscle Malformation (AID 2284401)
Outline: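 Scored as a binary brightfield endpoint at 120 hpf, fitted versus DMSO. Single dechorionated wild-type (Tropical 5D) zebrafish embryos per well, statically exposed at 28C from 6 hpf onward with final DMSO 0.64%.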

[2] = UKN5_HCS_SBAD2_cell_viability: Viability Assessment in the University of Konstanz (UKN) Leist Lab Neurite Outgrowth Assay in human iPSC-derived immature Dorsal Root Ganglia Neurons (UKN5) (AID 2284056)
Outline: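 iPSC-derived immature peripheral neurons (SBAD2) seeded on Matrigel with CHIR99021, SU5402 and DAPT, dosed 1 h later for 24 h. Viability from Hoechst H-33342 and calcein-AM live staining, high-content imaging; bidirectional fit versus DMSO.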

[3] = UKN5_HCS_SBAD2_neurite_outgrowth: University of Konstanz (UKN) Leist Lab Neurite Outgrowth Assay in human iPSC-derived immature Dorsal Root Ganglia Neurons (UKN5) (AID 2284070); details: actives raise or lower the signal
Outline: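 Neurite outgrowth is quantified as calcein-AM-labelled neurite area in human iPSC-derived peripheral neurons treated for 24 h, starting 1 h after plating in medium with CHIR99021 (1.5 uM), SU5402 (5 uM) and DAPT (5 uM).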

[4] = UKN2_HCS_IMR90_neural_migration: University of Konstanz (UKN) Leist Lab Neural Crest Cell Migration Assay in human induced IMR90 Pluripotent Stem Cells (UKN2) (AID 2284204); details: actives raise or lower the signal
Outline: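 High-content imaging of calcein-AM and Hoechst stained cells quantifies migration into a stopper-defined gap after 24 h compound exposure. Neural crest cells from IMR90 iPSC migrated 24 h in EGF/FGF N2-S medium before dosing; DMSO baseline.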

[5] = UKN4_HCS_LUHMES_neurite_outgrowth: University of Konstanz (UKN) Leist Lab Neurite Outgrowth Assay in human LUHMES cells (UKN4) (AID 2284206); details: actives raise or lower the signal
Outline: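 Neurite area in dopaminergic-model LUHMES neurons is measured by high-content imaging of calcein-AM after 24 h treatment starting shortly after day-2 replating; Hoechst staining tracks viability.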

[6] = IUF_NPC1b_proliferation_BrdU_72hr: Leibniz Research Institute for Environmental Medicine (IUF) 72-hour Neural Progenitor Cell Bromodeoxyuridine (BrdU) Proliferation Assay (NPC1b) (AID 2284207)
Outline: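 Human fetal cortex-derived (GW 16-19) neural progenitor spheres, 0.25-0.35 mm, one per well in EGF/FGF proliferation medium, exposed to compound for 72 h at 37C, pH 7.2-7.6. BrdU incorporation over the final 16 h read by luminescence ELISA, relative to DMSO.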

[7] = IUF_NPC1a_proliferation_area_72hr: Leibniz Research Institute for Environmental Medicine (IUF) 72-hour Neural Progenitor Cell Proliferation Area Assay (NPC1a) (AID 2284208)
Outline: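 Spheres of 0.3 mm are plated singly in growth-factor medium and exposed from day 0. After three days at 37C and 5% CO2, sphere area is measured by phase contrast imaging, with activity referenced to DMSO.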

[8] = IUF_NPC1_viability_72hr: Viability Assessment at 72 hours in the Leibniz Research Institute for Environmental Medicine (IUF) Neural Progenitor Cell Proliferation Assay (NPC1) (AID 2284209)
Outline: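 Three-day continuous exposure of human neural progenitor spheres under EGF/FGF-driven proliferation; cell viability scored by alamar blue signal versus DMSO.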

[9] = UKN4_HCS_LUHMES_cell_viability: Viability Assessment in the University of Konstanz (UKN) Leist Lab Neurite Outgrowth Assay in human LUHMES cells (UKN4) (AID 2284232)
Outline: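 Measured in replated, 2-day-differentiated LUHMES cells treated 24 h; stained 30 min with H-33342 and calcein-AM before high-content imaging.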

[10] = UKN2_HCS_IMR90_cell_viability: Viability Assessment in the University of Konstanz (UKN) Leist Lab Neural Crest Cell Migration Assay in human induced IMR90 Pluripotent Stem Cells (UKN2) (AID 2284233);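 further: cells exposed to compound for 24 h after a 24 h migration phase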
Outline: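 After calcein-AM/Hoechst staining, viability is quantified by high-content fluorescence imaging, relative to DMSO, in iPSC (IMR90)-derived neural crest cells. Exposure lasts 24 h, starting after a 24 h migration period on PLO/laminin/fibronectin coating.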

[11] = IUF_NPC2a_radial_glia_migration_120hr: Leibniz Research Institute for Environmental Medicine (IUF) 120-hour Neural Progenitor Cell Migration Assay for Radial Glia Migration (NPC2a) (AID 2284298)
Outline: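 Readout: distance in um from sphere core edge to migration-area edge, derived from Hoechst nuclei density with a threshold-defined polynomial boundary. Spheres: hNPC, GW 16-19, 0.3 mm, on PDL/laminin; exposure 5 days; DMSO is baseline.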

[12] = IUF_NPC2a_radial_glia_migration_72hr: Leibniz Research Institute for Environmental Medicine (IUF) 72-hour Neural Progenitor Cell Migration Assay for Radial Glia Migration (NPC2a) (AID 2284299)
Outline: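 Spheres of human primary neural progenitors migrate on poly-D-lysine/laminin under compound exposure at 37C, 5% CO2. The 72 h radial glia migration distance comes from brightfield images, measured manually.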

[13] = IUF_NPC3_neuronal_differentiation_120hr: Leibniz Research Institute for Environmental Medicine (IUF) 120-hour Neuronal Differentiation Assay (NPC3) (AID 2284301)
Outline: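 Value is percent TUBB3-positive neurons among Hoechst-stained nuclei in the migration area, scored by trained CNN after 120 h differentiation. Primary hNPC spheres on poly-D-lysine/laminin, N2 medium, continuous dosing from day 0, half-refeed day 3; DMSO reference.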

[14] = IUF_NPC4_neurite_length_120hr: Leibniz Research Institute for Environmental Medicine (IUF) 120-hour Neuronal Morphology Assay for Neurite Length (NPC4) (AID 2284302)
Outline: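 Neurite length, the mean in um across TUBB3-stained neurons, is derived by skeletonization of high-content images after 120 h differentiation. Compound exposure, 7 concentrations plus solvent control, ran from plating of hNPC spheres on poly-D-lysine/laminin, with medium half-replaced on day 3.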

[15] = IUF_NPC5_oligodendrocyte_differentiation_120hr: Leibniz Research Institute for Environmental Medicine (IUF) 120-hour Oligodendrocyte Differentiation Assay (NPC5) (AID 2284304; active means hit-call score of the fitted dose curve at least 0.9, where 1 is the maximum;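 further: primary human fetal neural progenitor spheres plated to migrate and differentiate; share of O4-positive cells among Hoechst nuclei found by CNN image analysis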)
Outline: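 Oligodendrocyte differentiation was scored after 120 h as the O4-positive share of Hoechst-stained nuclei across the neurosphere migration area, using a trained convolutional neural network on high-content fluorescence images. Human fetal neural progenitor spheres were dosed from day 0, normalised to DMSO.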

[16] = IUF_NPC4_neurite_area_120hr: Leibniz Research Institute for Environmental Medicine (IUF) 120-hour Neuronal Morphology Assay for Neurite Area (NPC4) (AID 2284305; active means hit-call score of the fitted dose curve at least 0.9, where 1 is the maximum)
Outline: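 Neurite area (pixels, nuclei excluded) of TUBB3-positive neurons from hNPC spheres differentiating 5 days under continuous exposure at 37 C, 5% CO2. High-content imaging; loss of signal versus DMSO control across 7 concentrations.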

[17] = IUF_NPC2-5_cytotoxicity_120hr: Cytotoxicity Assessment at 120 hours in the Leibniz Research Institute for Environmental Medicine (IUF) Neural Progenitor Cell Migration and Differentiation Assay (NPC2-5) (AID 2284307; active means hit-call score of the fitted dose curve at least 0.9, where 1 is the maximum;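 further: LDH released into supernatant as membrane damage marker via resorufin fluorescence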)
Outline: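 Sphere plating starts differentiation and exposure together at day 0. Compound solution is half-replaced on day 3. At 120 h, medium supernatant is taken for an LDH membrane-integrity read based on resazurin reduction to resorufin fluorescence.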

[18] = IUF_NPC2-5_cell_number_120hr: Cell Number Assessment at 120 hours in the Leibniz Research Institute for Environmental Medicine (IUF) Neural Progenitor Cell Migration and Differentiation Assay (NPC2-5) (AID 2284308);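 further: count of Hoechst-stained nuclei in migration zone around plated human neural progenitor spheres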
Outline: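 hNPC spheres, one per well, PDL/laminin, N2 medium, 37C, 5% CO2. Dosing day 0 → half-medium change with fresh compound day 3 → fix 120 h. Readout: Hoechst+ nuclei count, migration area; 7 concentrations plus solvent control.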

[19] = IUF_NPC2-5_viability_120hr: Viability Assessment at 120 hours in the Leibniz Research Institute for Environmental Medicine (IUF) Neural Progenitor Cell Migration and Differentiation Assay (NPC2-5) (AID 2284312)
Outline: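 Alamar blue resorufin fluorescence read after 5 days of differentiation, with compound present from day 0 and replenished at day 3. Primary hNPC spheres on laminin-coated plates, 37C; seven concentrations plus solvent control, fitted against DMSO.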

[20] = IUF_NPC1_cytotoxicity_72hr: Cytotoxicity Assessment at 72 hours in the Leibniz Research Institute for Environmental Medicine (IUF) Neural Progenitor Cell Proliferation Assay (NPC1) (AID 2284332; active means hit-call score of the fitted dose curve at least 0.9, where 1 is the maximum;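 further: rising LDH signal means more cytotoxicity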)
Outline: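 Readout is fluorescence from LDH-dependent resazurin conversion, sampled from culture medium after compound contact lasting 72 h. Each well holds one 0.25-0.35 mm human progenitor sphere kept at 37C, 5% CO2 with EGF and FGF.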

Measured: AC50

C=C(C)C(=O)OCCC(F)(F)C(F)(F)C(F)(F)C(F)(F)C(F)(F)C(F)(F)F
inactive: [1]

CC(C)(C)C(=O)CC(=O)C(F)(F)C(F)(F)C(F)(F)F
inactive: [1]

O=C(F)C1(F)C(F)(F)C(F)(F)C(F)(F)C(F)(F)C1(F)F
inactive: [1]

O=C1N[C@@H]2C(=C[C@H](O)[C@@H](O)[C@H]2O)c2cc3c(c(O)c21)OCO3
active: [2] 30.3 nM | [3] 32.7 nM | [4] 47 nM | [5] 45.6 nM | [6] 21.6 nM | [7] 23.7 nM | [8] 38.3 nM | [9] 256 nM | [10] 218 nM | [11] 37 nM | [12] 45 nM | [13] 11.1 nM | [14] 14.8 nM | [15] 12.1 nM | [16] 9.33 nM | [17] 13.1 nM | [18] 26.7 nM | [19] 24.2 nM
inactive: [20]

OCC(F)(F)C(F)(F)C(F)(F)C(F)(F)C(F)(F)C(F)(F)CO
inactive: [1]

COC(=O)CCC(F)(F)C(F)(F)C(F)(F)C(F)(F)F
inactive: [1]

FC(F)(F)C(F)(F)C(F)(F)C(F)(F)C(F)(F)C(F)(F)I
inactive: [1]
